Assay [1] in a line: NCI Yeast Anticancer Drug Screen. Data for the rad50 strain (AID 155).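 Note: 0% = growth of vehicle-only cultures of the same strain.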 As to conditions: S. cerevisiae rad50 strain growth inhibition; at 50.0 µM; active compounds read high. The procedure, abridged:
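Genetically altered yeast (DNA repair pathway); compound treatment; growth inhibition vs vehicle ctrl.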

A short description of assay [2]: NCI Yeast Anticancer Drug Screen. Data for the mec2-1 strain (AID 157). As to conditions: S. cerevisiae mec2-1 strain, at 50.0 µM, active compounds read high. The procedure, abridged:
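Readout is yeast growth inhibition, normalised to vehicle-treated controls, in the mec2-1 strain exposed to compound.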

Assay [3] is described as follows: NCI Yeast Anticancer Drug Screen. Data for the sgs1 mgt1 strain (AID 161).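 Note: 0% = growth of cultures given vehicle only.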 The conditions noted are these: S. cerevisiae sgs1 mgt1 strain, at 50.0 µM, active compounds read high. The procedure, abridged:
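Yeast cells carrying a defined DNA-repair defect were exposed to test compounds. Growth inhibition was measured relative to vehicle-treated controls.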

A short description of assay [4]: NCI Yeast Anticancer Drug Screen. Data for the cln2 rad14 strain (AID 165).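 Note: 0% = growth equal to vehicle treated cultures.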 As to conditions: S. cerevisiae cln2 rad14 strain, at 50.0 µM, active compounds read high. In outline:
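Relative to vehicle controls, growth inhibition of compound-treated cln2 rad14 yeast was recorded.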

The nature of assay [5]: NCI Yeast Anticancer Drug Screen. Data for the bub3 strain (AID 167). The conditions noted are these: S. cerevisiae bub3 mutant strain, at 50.0 µM, active compounds read high. In outline: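 Yeast carrying a defined mutation is treated with each compound, and growth is compared with that of vehicle-exposed cells to give inhibition.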
The nature of assay [6]: NCI Yeast Anticancer Drug Screen. Data for the mlh1 rad18 strain (AID 175). The conditions noted are these: S. cerevisiae mlh1 rad18 strain growth inhibition; at 50.0 µM; active compounds read high. In outline: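 Test agents were incubated with a yeast strain of defined genotype (DNA damage repair defect). Inhibition of growth was derived by comparison with vehicle-exposed cultures.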

This is part of a sample that, as a whole, favours compounds with a hit. Of some 79,000 tested, about 15% had one in any assay. Values without a mark were called inactive. Active and inactive are the calls of the source. Cut-off read from the data, not from the text of the source: active = growth inhibition above about 70%; inactive = the rest.

Experimental findings from PubChem BioAssay (NCI) are described below.

As to `CCOC(=O)N(C)N=NCCCl`, the growth inhibition is 15.2% in assay [1]; 2.2% in assay [2]; -5.05% in assay [3]; -26.9% in assay [4]; 8.2% in assay [5]; -4.9% in assay [6].
Regarding `N#CC(=C1CCN(Cc2ccccc2)CC1)c1ccccc1`, the growth inhibition in assay [1] is 37.2%; in assay [2] it was 12.7%; in assay [3] it was 44.8%; in assay [4], 47.6%; in assay [5], 63.5%; in assay [6], 35.2%.
`CCCC(=O)/C=C\c1ccccc1`: the growth inhibition was 21.6% in assay [1]; -3.7% in assay [2]; 6.55% in assay [3]; -61.9% in assay [4]; 3.2% in assay [5]; -10.7% in assay [6].
In the case of `CN1CC(=O)N(C(=O)c2ccccc2)C1=N`, the growth inhibition is -6.6% in assay [1]; -17.2% in assay [2]; -6.4% in assay [3]; -17.9% in assay [4]; -2.15% in assay [5]; 9.55% in assay [6].
In the case of `N#C/C(C(=N)c1ccccc1)=C1\SS/C(=C(\C#N)C(=N)c2ccccc2)S1`, the growth inhibition was 7.2% in assay [1]; 2.35% in assay [2]; 7.6% in assay [3]; 23.7% in assay [4]; 3.7% in assay [5]; -4.45% in assay [6].
For the compound `N=C(N)n1[nH]c2c(c1=O)CCCC2`, the growth inhibition in assay [1] was 5.6%; in assay [2] it was 6.75%; in assay [3], -12.1%; in assay [4] it was 6.25%; in assay [5], 2.85%; in assay [6] it was -19.4%.
Consider `CNC(=O)OCc1nc(SC)n(Cc2ccccc2)c1COC(=O)NC`, for which the growth inhibition in assay [1] is 15.3%; in assay [2] it was 5.9%; in assay [3], 11.2%; in assay [4], -1.1%; in assay [5], -1.55%; in assay [6] it was 18.5%.
As to `CCCCN(CCCC)CC(C)O` (stereo not given), the growth inhibition was -21.8% in assay [1]; -35.8% in assay [2]; -22.4% in assay [3]; 16.9% in assay [4]; -12.9% in assay [5]; -18.6% in assay [6].
For the compound `O=C(O)C1Cc2c([nH]c3ccccc23)C(c2ccccc2)N1` (stereo not given), the growth inhibition is 1.3% in assay [1]; 11.1% in assay [2]; 10.8% in assay [3]; -56.6% in assay [4]; -16.8% in assay [5]; 14.4% in assay [6].
In the case of `COc1cccc(C[n+]2cc([O-])on2)c1`, the growth inhibition in assay [1] is -16.1%; in assay [2], 26.1%; in assay [3], -3.3%; in assay [4], -27.5%; in assay [5], 21.1%; in assay [6], 18.4%.
With `Cn1c([N+](=O)[O-])cnc1COc1ccc(OCc2ncc([N+](=O)[O-])n2C)cc1`, the growth inhibition was 4.45% in assay [1]; -20.1% in assay [2]; -0.55% in assay [3]; 27.6% in assay [4]; 0.4% in assay [5]; -2.7% in assay [6].
Turning to `CCCCCCc1c(N)nc(N)[nH]c1=O`, the growth inhibition in assay [1] was 4.3%; in assay [2], 9.35%; in assay [3], -11.2%; in assay [4], -36.8%; in assay [5], -12.9%; in assay [6], -14.2%.
Consider `CCC(c1ccccc1)c1cc(C(C)(C)C)cc(C(C)(C)C)c1O` (stereo not given), for which the growth inhibition in assay [1] is 31.9%; in assay [2] it was -36%; in assay [3], -15.4%; in assay [4], -2.25%; in assay [5], 25.4%; in assay [6] it was 0.95%.
Consider `CC(C)OC(CCCl)c1ccc(Cl)cc1` (stereo not given), for which the growth inhibition in assay [1] was -7%; in assay [2], -9.2%; in assay [3] it was -22.1%; in assay [4] it was 7.2%; in assay [5], -37.6%; in assay [6], -2.25%.
Consider `COC1=C(NCCc2ccccc2)C(=O)C(OC)=C(NCCc2ccccc2)C1=O`, for which the growth inhibition was -43.2% in assay [1]; -4.7% in assay [2]; 18.9% in assay [3]; -22.3% in assay [4]; 1.5% in assay [5]; -11.6% in assay [6].
In the case of `Brc1cn2[n+](c1)[B-]n1cc(Br)c[n+]1[B-]2`, the growth inhibition is 0.85% in assay [1]; -4.6% in assay [2]; -3.6% in assay [3]; -7.65% in assay [4]; 6.65% in assay [5]; 12% in assay [6].
`CSc1ccccc1C1CCCCCC1O` (stereo not given): the growth inhibition in assay [1] was 11%; in assay [2] it was 12.8%; in assay [3], 5.65%; in assay [4], 12.8%; in assay [5], -30.6%; in assay [6], 10.1%.
For `NCCCNCCCCNCCCNCc1c2ccccc2c(CNCCCNCCCCNCCCN)c2ccccc12`, the growth inhibition in assay [1] is 90.7% (active); in assay [2], 93.1% (active); in assay [3], 93.2% (active); in assay [4], 91.9% (active); in assay [5], 91.8% (active); in assay [6], 90.8% (active).
Take `CC(C)NC(=O)c1ccccc1Sc1ccccc1CN(C)C(C)C`: the growth inhibition in assay [1] is -11.3%; in assay [2], 5.5%; in assay [3], 7.1%; in assay [4], 6.55%; in assay [5] it was 8.9%; in assay [6], 6.75%.
Regarding `C[n+]1cc(N)cc2ccccc21`, the growth inhibition in assay [1] is 1.65%; in assay [2], -4.9%; in assay [3] it was -6.75%; in assay [4], 3.3%; in assay [5], 9.8%; in assay [6], -16.4%.
